# Values without a mark were called inactive.
# Tests used:
# Test in all cases: log2 ratio of Biotin-Ahx-Ub-VS probe labelling (fragment/DMSO); higher = less target engagement (more negative = stronger competition), active = hit call of the paper (q ≤ 0.05, log2 ratio ≤ -1)
# Settings in all cases: compound concentration: 200 uM; treatment time: 3 h
# USP19 = molecular target: T1, USP19 (UniProt O94966)
# T1 sequence (whole entry): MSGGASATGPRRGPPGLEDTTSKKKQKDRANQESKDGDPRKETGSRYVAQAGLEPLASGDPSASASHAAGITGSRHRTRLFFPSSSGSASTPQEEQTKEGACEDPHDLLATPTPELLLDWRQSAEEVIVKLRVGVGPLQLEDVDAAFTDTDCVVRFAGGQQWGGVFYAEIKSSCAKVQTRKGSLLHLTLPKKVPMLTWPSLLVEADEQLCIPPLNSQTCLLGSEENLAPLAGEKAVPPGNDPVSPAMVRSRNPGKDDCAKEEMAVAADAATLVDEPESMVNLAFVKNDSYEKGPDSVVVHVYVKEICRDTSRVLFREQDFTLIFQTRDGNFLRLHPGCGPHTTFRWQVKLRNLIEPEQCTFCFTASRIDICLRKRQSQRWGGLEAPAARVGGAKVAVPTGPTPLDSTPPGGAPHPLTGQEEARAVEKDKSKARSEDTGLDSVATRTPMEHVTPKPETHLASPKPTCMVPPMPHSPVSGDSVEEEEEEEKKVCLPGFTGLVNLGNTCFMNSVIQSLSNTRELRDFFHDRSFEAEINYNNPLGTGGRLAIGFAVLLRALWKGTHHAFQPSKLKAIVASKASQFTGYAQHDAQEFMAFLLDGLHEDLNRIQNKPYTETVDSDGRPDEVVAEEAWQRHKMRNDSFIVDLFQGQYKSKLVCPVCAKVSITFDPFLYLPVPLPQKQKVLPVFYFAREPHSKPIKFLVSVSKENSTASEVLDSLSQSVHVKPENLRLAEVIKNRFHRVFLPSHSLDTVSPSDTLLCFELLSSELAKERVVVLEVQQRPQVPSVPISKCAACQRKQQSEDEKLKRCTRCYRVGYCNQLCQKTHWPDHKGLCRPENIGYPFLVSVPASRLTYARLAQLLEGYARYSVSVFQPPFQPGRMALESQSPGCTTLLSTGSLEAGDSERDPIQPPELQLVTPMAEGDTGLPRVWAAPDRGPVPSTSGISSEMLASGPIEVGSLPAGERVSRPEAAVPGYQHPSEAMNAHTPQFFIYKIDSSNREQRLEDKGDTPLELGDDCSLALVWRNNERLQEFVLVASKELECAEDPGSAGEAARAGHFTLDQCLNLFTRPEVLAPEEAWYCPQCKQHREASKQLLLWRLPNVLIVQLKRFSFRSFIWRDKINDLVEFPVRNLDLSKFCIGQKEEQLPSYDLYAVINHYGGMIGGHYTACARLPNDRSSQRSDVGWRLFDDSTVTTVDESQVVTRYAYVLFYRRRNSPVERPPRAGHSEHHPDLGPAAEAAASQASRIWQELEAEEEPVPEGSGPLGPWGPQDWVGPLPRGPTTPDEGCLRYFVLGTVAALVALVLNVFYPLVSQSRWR
# Outline: (§1)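 The table lists average log2 ratios of fragment over vehicle, from an unpaired t-test on global-median-normalised Spectronaut label-free quantities. Proteins with ≥2 unique peptides were used. Samples were HEK293T lysate (495 µg) treated in triplicate with fragment at 200 µM or vehicle for 3 h, then with Biotin-Ahx-Ub-VS (0.5 µM final) for 1 h, with labelled DUBs NeutrAvidin-enriched and run by diaPASEF LC-MS/MS.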
# USP22 = molecular target: T2, USP22 (UniProt Q9UPT9)
# T2 sequence (whole entry): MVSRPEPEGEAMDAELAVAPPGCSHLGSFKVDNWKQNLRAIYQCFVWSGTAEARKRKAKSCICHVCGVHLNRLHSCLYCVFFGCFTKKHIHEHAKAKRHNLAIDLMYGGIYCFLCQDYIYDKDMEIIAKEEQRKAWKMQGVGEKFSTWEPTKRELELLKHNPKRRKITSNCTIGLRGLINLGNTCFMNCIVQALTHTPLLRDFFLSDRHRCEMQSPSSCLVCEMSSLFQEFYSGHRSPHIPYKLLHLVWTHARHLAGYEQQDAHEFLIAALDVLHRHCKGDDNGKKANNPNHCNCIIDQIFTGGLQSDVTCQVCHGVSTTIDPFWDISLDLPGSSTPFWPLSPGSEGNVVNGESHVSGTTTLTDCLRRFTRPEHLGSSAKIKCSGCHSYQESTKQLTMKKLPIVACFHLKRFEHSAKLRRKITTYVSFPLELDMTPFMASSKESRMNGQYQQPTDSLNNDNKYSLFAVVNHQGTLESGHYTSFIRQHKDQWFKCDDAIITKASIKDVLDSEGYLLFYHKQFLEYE
# Outline: as §1
# USP24 = USP24 (UniProt Q9UPU5)
# Sequence of USP24 (Q9UPU5 whole entry): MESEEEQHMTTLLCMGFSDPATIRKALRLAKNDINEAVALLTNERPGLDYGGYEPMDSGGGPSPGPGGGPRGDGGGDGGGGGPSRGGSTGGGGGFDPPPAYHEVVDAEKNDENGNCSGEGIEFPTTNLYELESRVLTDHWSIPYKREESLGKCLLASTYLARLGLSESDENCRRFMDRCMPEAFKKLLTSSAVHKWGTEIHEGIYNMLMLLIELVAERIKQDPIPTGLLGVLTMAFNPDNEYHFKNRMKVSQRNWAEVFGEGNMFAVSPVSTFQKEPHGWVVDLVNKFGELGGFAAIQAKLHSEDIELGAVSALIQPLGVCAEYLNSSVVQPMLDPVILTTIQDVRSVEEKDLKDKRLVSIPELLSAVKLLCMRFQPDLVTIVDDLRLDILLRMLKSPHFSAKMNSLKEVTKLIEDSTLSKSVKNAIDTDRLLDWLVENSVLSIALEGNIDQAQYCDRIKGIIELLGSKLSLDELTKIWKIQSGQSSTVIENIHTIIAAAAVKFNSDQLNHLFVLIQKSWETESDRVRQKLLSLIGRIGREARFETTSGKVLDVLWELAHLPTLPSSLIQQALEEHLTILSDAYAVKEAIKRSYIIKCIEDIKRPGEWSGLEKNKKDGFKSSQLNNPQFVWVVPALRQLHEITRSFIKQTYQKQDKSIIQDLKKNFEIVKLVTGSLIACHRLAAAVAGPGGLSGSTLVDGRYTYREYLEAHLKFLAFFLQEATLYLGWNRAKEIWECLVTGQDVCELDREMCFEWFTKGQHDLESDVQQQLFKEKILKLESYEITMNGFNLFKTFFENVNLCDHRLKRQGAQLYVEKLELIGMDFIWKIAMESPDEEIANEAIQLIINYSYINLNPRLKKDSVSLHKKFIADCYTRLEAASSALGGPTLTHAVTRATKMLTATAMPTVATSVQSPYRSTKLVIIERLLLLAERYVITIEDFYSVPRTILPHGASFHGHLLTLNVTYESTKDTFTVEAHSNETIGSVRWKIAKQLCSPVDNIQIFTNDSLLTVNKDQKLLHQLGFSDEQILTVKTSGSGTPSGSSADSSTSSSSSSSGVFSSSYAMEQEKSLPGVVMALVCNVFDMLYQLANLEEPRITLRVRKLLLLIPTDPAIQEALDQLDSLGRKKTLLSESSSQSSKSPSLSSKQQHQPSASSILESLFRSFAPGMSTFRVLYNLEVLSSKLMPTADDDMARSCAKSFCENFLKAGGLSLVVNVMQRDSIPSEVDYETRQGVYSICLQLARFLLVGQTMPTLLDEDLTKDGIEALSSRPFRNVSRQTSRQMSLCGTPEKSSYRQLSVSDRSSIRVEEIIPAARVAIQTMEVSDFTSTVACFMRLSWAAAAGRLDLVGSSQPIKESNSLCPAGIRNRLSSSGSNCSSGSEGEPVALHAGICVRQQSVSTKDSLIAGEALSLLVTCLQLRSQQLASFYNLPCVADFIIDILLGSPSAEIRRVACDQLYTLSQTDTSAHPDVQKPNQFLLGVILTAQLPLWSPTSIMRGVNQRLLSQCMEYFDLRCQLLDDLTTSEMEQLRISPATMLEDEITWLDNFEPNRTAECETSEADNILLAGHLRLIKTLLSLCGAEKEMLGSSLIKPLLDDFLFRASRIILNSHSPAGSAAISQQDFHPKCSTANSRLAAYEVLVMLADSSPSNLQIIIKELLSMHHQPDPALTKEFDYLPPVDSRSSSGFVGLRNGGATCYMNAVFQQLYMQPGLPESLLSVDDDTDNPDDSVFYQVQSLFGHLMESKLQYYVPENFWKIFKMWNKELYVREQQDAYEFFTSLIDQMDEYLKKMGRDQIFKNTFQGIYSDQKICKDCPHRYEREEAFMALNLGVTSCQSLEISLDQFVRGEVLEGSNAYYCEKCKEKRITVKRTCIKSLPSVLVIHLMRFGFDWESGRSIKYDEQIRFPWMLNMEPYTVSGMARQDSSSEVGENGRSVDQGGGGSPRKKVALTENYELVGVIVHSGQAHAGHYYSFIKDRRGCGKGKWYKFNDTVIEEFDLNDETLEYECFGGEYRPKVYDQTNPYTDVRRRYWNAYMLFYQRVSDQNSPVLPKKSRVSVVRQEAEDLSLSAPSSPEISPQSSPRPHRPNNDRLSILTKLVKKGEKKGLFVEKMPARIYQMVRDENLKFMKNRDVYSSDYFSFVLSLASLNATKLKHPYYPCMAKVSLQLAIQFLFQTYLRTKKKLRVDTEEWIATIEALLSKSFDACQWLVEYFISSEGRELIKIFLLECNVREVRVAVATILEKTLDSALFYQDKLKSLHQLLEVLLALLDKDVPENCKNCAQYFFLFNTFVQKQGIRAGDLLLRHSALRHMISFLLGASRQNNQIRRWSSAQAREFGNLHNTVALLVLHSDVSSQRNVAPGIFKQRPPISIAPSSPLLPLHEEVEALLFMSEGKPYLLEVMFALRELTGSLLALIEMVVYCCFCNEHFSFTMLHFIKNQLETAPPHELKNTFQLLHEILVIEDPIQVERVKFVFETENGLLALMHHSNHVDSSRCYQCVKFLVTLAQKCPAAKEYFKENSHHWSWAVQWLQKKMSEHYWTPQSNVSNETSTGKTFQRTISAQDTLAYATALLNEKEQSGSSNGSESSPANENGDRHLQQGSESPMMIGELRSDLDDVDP
# Outline: as §1
# USP25 = molecular target: T3, USP25 (UniProt Q9UHP3)
# T3 sequence (whole entry): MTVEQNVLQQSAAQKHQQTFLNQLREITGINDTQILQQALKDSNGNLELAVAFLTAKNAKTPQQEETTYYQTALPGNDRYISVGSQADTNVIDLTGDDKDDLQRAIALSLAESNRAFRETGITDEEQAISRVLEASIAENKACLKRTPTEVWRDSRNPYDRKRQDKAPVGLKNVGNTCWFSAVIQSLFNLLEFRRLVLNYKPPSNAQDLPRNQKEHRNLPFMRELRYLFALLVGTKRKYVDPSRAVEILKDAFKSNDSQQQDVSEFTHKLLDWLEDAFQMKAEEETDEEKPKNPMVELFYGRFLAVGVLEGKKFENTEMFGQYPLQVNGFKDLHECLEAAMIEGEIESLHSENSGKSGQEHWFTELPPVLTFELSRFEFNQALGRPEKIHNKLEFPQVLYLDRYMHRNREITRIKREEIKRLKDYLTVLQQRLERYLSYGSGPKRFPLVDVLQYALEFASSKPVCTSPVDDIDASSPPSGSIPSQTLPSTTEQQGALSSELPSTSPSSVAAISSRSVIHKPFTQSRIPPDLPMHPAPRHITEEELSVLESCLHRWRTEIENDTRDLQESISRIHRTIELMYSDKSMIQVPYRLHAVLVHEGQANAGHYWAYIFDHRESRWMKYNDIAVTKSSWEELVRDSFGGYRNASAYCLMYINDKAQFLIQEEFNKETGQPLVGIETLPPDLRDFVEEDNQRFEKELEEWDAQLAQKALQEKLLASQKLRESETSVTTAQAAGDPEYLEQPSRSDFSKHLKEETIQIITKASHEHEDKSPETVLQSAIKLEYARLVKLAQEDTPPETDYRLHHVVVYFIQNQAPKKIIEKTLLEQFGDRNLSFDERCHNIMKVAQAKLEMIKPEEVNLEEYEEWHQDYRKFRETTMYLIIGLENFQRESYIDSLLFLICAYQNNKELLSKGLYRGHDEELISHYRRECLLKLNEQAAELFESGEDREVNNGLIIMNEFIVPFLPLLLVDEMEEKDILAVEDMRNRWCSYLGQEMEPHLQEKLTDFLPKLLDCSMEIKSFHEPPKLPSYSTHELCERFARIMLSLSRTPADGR
# Outline: as §1
# USP28 = molecular target: T4, USP28 (UniProt Q96RU2)
# T4 sequence (whole entry): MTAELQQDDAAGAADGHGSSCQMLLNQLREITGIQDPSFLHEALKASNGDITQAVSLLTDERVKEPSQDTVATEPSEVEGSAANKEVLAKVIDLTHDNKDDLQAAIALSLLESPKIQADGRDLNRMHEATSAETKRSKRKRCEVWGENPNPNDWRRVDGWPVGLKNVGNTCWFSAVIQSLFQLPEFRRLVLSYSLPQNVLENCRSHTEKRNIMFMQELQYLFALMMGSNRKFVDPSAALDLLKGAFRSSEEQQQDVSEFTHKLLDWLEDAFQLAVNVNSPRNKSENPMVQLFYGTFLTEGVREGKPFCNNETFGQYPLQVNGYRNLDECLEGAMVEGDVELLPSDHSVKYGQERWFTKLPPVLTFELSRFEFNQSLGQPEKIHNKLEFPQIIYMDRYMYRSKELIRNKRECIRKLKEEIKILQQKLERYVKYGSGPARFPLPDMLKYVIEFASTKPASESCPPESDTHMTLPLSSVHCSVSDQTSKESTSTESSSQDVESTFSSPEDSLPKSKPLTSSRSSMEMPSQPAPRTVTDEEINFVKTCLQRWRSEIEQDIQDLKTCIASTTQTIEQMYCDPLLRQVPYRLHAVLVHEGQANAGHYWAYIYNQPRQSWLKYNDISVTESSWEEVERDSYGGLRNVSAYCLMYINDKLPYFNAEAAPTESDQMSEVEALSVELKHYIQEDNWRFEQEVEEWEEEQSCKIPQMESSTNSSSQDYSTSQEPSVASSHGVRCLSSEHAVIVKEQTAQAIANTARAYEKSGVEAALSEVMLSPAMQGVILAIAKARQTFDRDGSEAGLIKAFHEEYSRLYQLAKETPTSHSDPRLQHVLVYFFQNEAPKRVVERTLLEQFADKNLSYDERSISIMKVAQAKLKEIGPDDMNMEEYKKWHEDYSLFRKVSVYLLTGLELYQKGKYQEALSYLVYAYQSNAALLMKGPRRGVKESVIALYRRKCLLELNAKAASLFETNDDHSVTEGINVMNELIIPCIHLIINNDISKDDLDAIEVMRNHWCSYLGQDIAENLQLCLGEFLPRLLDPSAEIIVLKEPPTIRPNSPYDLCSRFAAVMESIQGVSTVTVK
# Outline: as §1
structure (smiles),measurement,setting,value
O=C(CCl)N1CCOC(CCc2ccccc2)C1 (stereo not given),log2 ratio of Biotin-Ahx-Ub-VS probe labelling,USP19,-0.687
same,log2 ratio of Biotin-Ahx-Ub-VS probe labelling,USP22,-0.0816
same,log2 ratio of Biotin-Ahx-Ub-VS probe labelling,USP24,-1.37 (active)
same,log2 ratio of Biotin-Ahx-Ub-VS probe labelling,USP25,-0.497
same,log2 ratio of Biotin-Ahx-Ub-VS probe labelling,USP28,-0.802

# Source: the supplement of paper PMC11732987, “Enantioselective OTUD7B fragment discovery through chemoproteomics screening and high-throughput optimisation” (Communications Chemistry, 2025)
